# Source: PubChem BioAssay (National Center for Advancing Translational Sciences (NCATS))
# The full list was thinned out, with hits kept by preference.
# Pf Dd2 growth – qHTS Primary assay for Inhibitors of Plasmodium falciparum Dd2 growth in vitro; P. falciparum Dd2 growth, SYBR Green, 72 h; Potency, µM (titrated, usually from 28.9 µM), inactives show at the top dose activity, negative = inhibition, most hits filed as inhibitors; 120,000 compounds, 4.3% hits; AID 1347417, 2020; active = well fitted inhibition curve with a large enough effect;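 note: plate controls were DMSO vehicle for no effect and reference drug for full effect; nearly all actives have a fitted effect of over 65% in size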
#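 Infected erythrocytes (Dd2, 0.3% parasitemia, 2.5% hematocrit final) are added to compound in RPMI-1640/Albumax II medium, grown 72 h at 37C in low oxygen, then lysed with saponin/Triton-X containing SYBR Green and read by fluorescence.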
# Active calls of the source: *; i = inactive; [ ] = dose if it differs, or a comment. Potency is the fitted concentration of half-maximal effect.
SMILES,Pf Dd2 growth
c1ccc(Cn2cnnc2CC2CCNCC2)cc1,i
Cn1nnnc1SCCCNCc1cc(Br)ccc1OCc1ccccc1F,7.94µM*
O=C(O)CCCC(=O)N1Cc2ccccc2CC2(CCCCN2Cc2ccncc2)C1 (stereo unspecified),7.3%
COC[C@@H]1CN(S(=O)(=O)c2c(C)noc2C)C[C@H]1c1ccncc1,-3.9%
Cc1ccc(NC(=O)C2CCCN(S(=O)(=O)c3ccc(F)cc3)C2)cc1 (stereo unspecified),i
CCN(CC)c1cc2c(cc1F)c(=O)c(S(=O)(=O)c1ccccc1)cn2Cc1ccccc1,12.6µM*
CCNc1sc(S(C)(=O)=O)nc1S(=O)(=O)c1ccc(C)cc1,1.9%
O=C(c1ccc(F)cc1)N1CCC(OC2CCN(Cc3ccccc3)CC2)CC1,11.2µM*
Cc1c(C(=O)NCc2cncn2CC(C)C)oc2c(F)cccc12,-27.8%
COc1cc(NC(=O)Cn2nc3n(c2=O)CCCCC3)cc(OC)c1,-10.0%
CCc1ccc(NC(=O)CCc2c(C)nc3nc(-c4cc(OC)cc(OC)c4)nn3c2C)cc1,i
Cc1ccccc1Cn1c(CCCNC(=O)C2CCCCC2)nc2ccccc21,i
CCOCC(=O)N1C[C@@H]2CCCN3CCC[C@@H]([C@H]23)[C@H]1CCCC(=O)Nc1ccccc1,-13.8%
Cc1ccc(C2Cn3cnc(C(=O)N4CCC(C(=O)NCc5ccccc5Cl)CC4)c3CO2)cc1 (stereo unspecified),i
COCCNC(=O)[C@H]1C[C@H](Oc2cccnc2)CN1S(=O)(=O)c1ccccc1,-21.4%
O=C(C[C@H]1NC(=O)c2ccccc2NC1=O)Nc1nnc(C2CCCO2)s1 (stereo partly specified),i
Cc1ccc2nc([C@H]3CCN(Cc4cccs4)C3)[nH]c2c1,-17.4%[44.1 µM]
COc1ccccc1OCCCn1c(C2CC(=O)N(c3ccccc3Cl)C2)nc2ccccc21 (stereo unspecified),-26.2%
CCOc1ccc(C2Cn3nnc(-c4nc(-c5cccc(C)c5)no4)c3CO2)cc1 (stereo unspecified),-25.9%
O=C(NCCCc1nnc2ccccn12)C1CC(=O)N(c2n[nH]c3ccccc23)C1 (stereo unspecified),-19.0%
O=C(NC[C@H]1O[C@@H](CC(=O)N2CCN(c3ccccc3)CC2)C(O)[C@@H]1O)c1cccc(F)c1 (stereo partly specified),-6.7%
CC(=O)N1CCN(c2nc3c(s2)CC(C(=O)Nc2cc(F)cc(F)c2)CC3)CC1 (stereo unspecified),4.47µM*
O=C(c1ccc(F)cc1)N1CCC2(COc3ccncc3[S+](=O)([O-])N2)C1 (stereo unspecified),16.7%
CCOC(=O)c1cccc(NC(=O)C2CCCN(c3nnc(C)c4c(C)n(-c5ccccc5)nc34)C2)c1 (stereo unspecified),i
O=C(NC1CCN(c2cc(-c3cccs3)[nH]n2)C1)c1cccc2[nH]ccc12 (stereo unspecified),i
SMILES,Pf Dd2 growth
C[C@@]1(O)CCN(C(=O)C2(c3ccccc3)CC2)C[C@@H]1Cc1ccccc1,-19.7%
COC(=O)c1c(NC(=O)/C=C/c2ccc(OC)c(OC)c2)sc2c1CCC2,6.3%
COCCN1C(=O)CS(=O)(=O)C12CCN(C(=O)c1ccc(Cl)cc1)CC2,11.8%
CC(C)C[C@@H]1N[C@H](C(=O)NC2CCC2)Cc2c[nH]c3cccc1c23,-15.9%[44.1 µM]
COC(=O)[C@H]1CN(C(=O)c2cccnc2)CCN1C(=O)CSC,-6.1%[44.1 µM]
CC(=O)N1CCCCC1c1nnc2n1CCNC2 (stereo unspecified),15.8%[44.1 µM]
CCOC(=O)c1ccc2ncc(C(=O)OCC)c(Nc3ccc(C)c(Br)c3)c2c1,i
COc1ccc(OC2CN(Cc3ccc(C#N)cc3)C2)cc1,10.1%
COc1ccc(F)c(CN2CCCC(O)(CN3CCCCC3)C2=O)c1 (stereo unspecified),i
O=C(Cn1ccn2nc(-c3ccc(F)cc3)c(CO)c2c1=O)Nc1cccc(Br)c1,-12.1%
CNc1oc(-c2ccc(COc3ccc(C)cc3)o2)nc1C#N,-15.6%
CC1=C[C@@H](CNC2CCOCC2)[C@H](C(C)C)C[C@H]1Cc1nc2ccc(Cl)cc2[nH]1,7.08µM*
CCOc1ccccc1NC(=O)Cn1c(-c2ccccc2)nc(C)cc1=O,1.58µM*
COc1ccc(C(=O)N2[C@@H]3CC[C@H]2CC(NC(=O)c2cnc(C)cn2)C3)cc1OC (stereo partly specified),i
CN1CCN(c2ccc3ncc(Nc4ccc(OC(F)(F)F)cc4)n3n2)CC1,3.55µM*
CN[C@H](C(=O)N[C@H]1C[C@@](O)(C(=O)N[C@@H](Cc2cccs2)C(N)=O)C[C@@H](O)[C@@H]1O)C(C)C,-8.7%
O=C(c1ccc(Cl)cc1)N1CC2(CCN(C3CCCCC3)CC2)Cc2ccccc21,7.08µM*
O=C(Nc1ccc(O)c(-c2nc3ccccc3o2)c1)c1ccc(Br)cc1,2.82µM*
CNC(=O)N1CCC(Cc2noc(C3CCOCC3)n2)C1 (stereo unspecified),1.6%
C=CCn1cc2c3c(cccc31)[C@H](CC(C)C)N[C@H](C(=O)N1CCOCC1)C2,i
O=C(NC[C@H]1O[C@@H](CO)[C@@H](O)[C@H]1N1CCN(c2ccc(F)cc2)CC1)c1ccc(F)c(Cl)c1,i
CC(=O)C1=C(c2ccc(C)cc2)N(C(C)=O)n2c(nnc2-c2ccccc2)S1,7.94µM*
O=C1NCCCCCCN(Cc2ccncc2)[C@@H]2CN(Cc3ccccn3)CC[C@@H]12,i
Cc1ncsc1CN1CCC2(CC1)CC(Cc1nc(-c3ccccc3)no1)CCO2 (stereo unspecified),i
Cc1noc(C2CCCCCN2C(=O)c2ccccc2)n1 (stereo unspecified),7.2%
SMILES,Pf Dd2 growth
COCc1nc(NCc2sc(COC)nc2C)cc(C2CC(N)C2)n1 (stereo unspecified),-15.8%
COc1cc(C)c2c(c1C)C[C@H]([C@H](C)C(=O)O)CC2,-12.6%[44.1 µM]
Cc1ccccc1CN1C(=O)c2ccccc2Sc2ccc(C(=O)N3CCOCC3)cc21,30.5%
Cc1noc(C)c1CC(=O)NCCc1noc(C2CC2)n1,-6.0%
Cc1c(C(=O)Nc2cccc(C(F)(F)F)c2)oc2ccc(S(=O)(=O)N(C)C3CCCCC3)cc12,11.2µM*
O=C(CC1CCN(S(=O)(=O)c2ccccc2F)C1)NCc1ccccc1 (stereo unspecified),i
CNS(=O)(=O)CCNc1nc(-c2ccccn2)nc2c1c(C)nn2C,-6.2%
CC(C)c1ccccc1Oc1c(C(F)(F)F)oc2c(CN3CCN(C)CC3)c(O)ccc2c1=O,0.316µM*
O=C(CCCn1c(=O)[nH]c2ccc(Br)cc2c1=O)N1CCN(c2cccc(Cl)c2)CC1,i
CN(Cc1ccc(-c2ccccc2)cc1)Cc1ccnn1C,-17.4%[44.1 µM]
CCOC(=O)c1c(C)oc2nc(C)nc(NCCc3ccc(OCC)cc3)c12,i[5.79 µM]
Cc1nnc2ccc(NCc3ccc(F)cc3)nn12,-9.5%
COCCC(=O)N1CCC2(CC1)CC(Cc1nc(-c3ccncc3)no1)CCO2 (stereo unspecified),-7.2%
CCCc1cc(N2CCC(NCCOC(C)C)CC2)nc(C)n1,-15.5%
